Compound activity from PubChem BioAssay.
This excerpt belongs to a sample that is enriched for hits.
Tgondii IFNg: T. gondii growth inhibition with IFN-gamma, primary screen, cell-based. activity change, negative = inhibition, % (no concentration beside the values). Toxoplasma gondii growth in IFN-gamma-treated host cells; hits give low values. AID 1259416, 2018. hit rate 3.8% among 69,000; in the data active = activity change below about -70%, passing the limit was not always enough;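 also: host cells are HeLa cells infected with Toxoplasma gondii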
Each line names hits and unclear results; the compound was inactive in the other large screens; ! = not confirmed by another sample.

CC(C)NC(=O)N1[C@H](C#N)[C@H](c2ccccc2-c2ccc(F)cc2)[C@@H]1CO	none
CN(C)C(=O)COC[C@]12CCC[C@@H]1CN(Cc1cccs1)C2	none
COC(=O)[C@H](Cc1ccccc1)NC(=O)[C@@H](N)CC(=O)O	none
CCOCC(=O)N1CCC(c2ccnc(-c3ccc4ncccc4c3)c2)C1 (centres undefined)	none
CCC(=O)N1[C@H](C(=O)N(C)C)[C@@H](CO)[C@@H]2Cn3c(ccc(-c4ccc(F)cc4)c3=O)[C@@H]21	none
O=C1NCc2c1c1c3ccccc3[nH]c1c1[nH]c3ccccc3c21	none
CCN1CC[C@@H]2Oc3ccccc3S(=O)(=O)N(CC3CC3)[C@@H]2CC1	none
COc1ncnc2c1CCN(C(=O)c1ccc3ncccc3c1)CC2	none
O=c1ccc2c(n1Cc1cccnc1)CCC(NCc1ccco1)C2 (centres undefined)	none
COc1ccc(-c2nc(NCC3CCN(Cc4cccc(C)c4)CC3)c3ccccc3n2)cc1	none
CCC(=O)Oc1ccc(C(=O)Nc2ccc([N+](=O)[O-])cc2)cc1	none
COc1cccc(-c2nc(-c3noc4ccc(C(=O)Cc5ccccn5)cc34)co2)c1	none
CCCN/C(=C/C(=S)Nc1cccc2ccccc12)c1ccc(OC)cc1	none
Cc1cnc(N2Cc3nccn3CC(CN3CCCC3)C2)nc1 (centres undefined)	none
CCSCC(C)NC1CCN(S(C)(=O)=O)CC1 (centres undefined)	none
O=C(NCCS(=O)(=O)Cc1ccc(F)cc1)c1cccc(OC(F)(F)F)c1	none
c1ccc(CNc2cc(-c3nccc4occc34)c3cc[nH]c3n2)nc1	none
COc1ccc2c3c([nH]c2c1)[C@@H](CO)N(S(C)(=O)=O)CC31CN(CC2CCOCC2)C1	none
COc1c/c(=C2\C=c3ccccc3=N2)[nH]/c1=C\c1[nH]c(C)cc1C	Tgondii IFNg -84.7
O=Nc1c(-c2c(O)[nH]c3ccccc23)[nH]c2ccccc12	Tgondii IFNg -84
COc1ccc(-c2cc(N)n(C)n2)cc1	none
COc1ccccc1N1CCN(CCCCNC(=O)c2ccc(-c3ccc(C(C)=O)cc3)cc2)CC1	none
OC(CC#CCN1CCCC1)(c1ccccc1)C1CCCCC1 (centres undefined)	none
Cc1oc(C2CCN(C(=O)Nc3ccccc3Cl)CC2)nc1C(=O)N(C)C	none
N#Cc1ccc(N2CCC3(CC2)CC(c2cccnc2)CO3)cc1 (centres undefined)	none
CCOc1ccc(OCC)c(NC(=O)C2=C(C)C(=O)OC23CCN(Cc2ccccc2)CC3)c1	none
Cn1ccc2c(-c3cc(N4CCCCC4)ncn3)ccnc21	none
CC(C)c1nc(CCNC(=O)c2ccc(C3CCNC3)cc2)cs1 (centres undefined)	none
CCNC(=O)/C=C/c1cccc(Br)c1	none
Cc1oc(-c2ccc(C(=O)NCc3cccs3)cc2)nc1CN1CCc2ccccc21	Tgondii IFNg -94
NCCC1CN(c2nc(-c3ccccc3)nc3c2CCNC3)CCO1 (centres undefined)	none
C=CCO[C@H]1CCN(C2CCOCC2)[C@H]1Cc1cccnc1	none
CC(C)c1ccc(NC(=O)CN2C(=O)CCc3cc(S(=O)(=O)N4CCOCC4)ccc32)cc1	none
O=C(N/N=C/c1ccc([N+](=O)[O-])o1)c1ccc(O)cc1	Tgondii IFNg -81!
COC(=O)C1=C(C)NC(C)=C(C(=O)OCCCN2CCC(c3ccccc3)(c3ccccc3)CC2)[C@@H]1c1cccc([N+](=O)[O-])c1	Tgondii IFNg -87.1
O=C(Cc1ccc(F)cc1)N1C[C@@H]2CN(CC3CC3)CCO[C@@H]2C1	none
CN(C(=O)c1cccs1)c1ccccc1-c1n[nH]c(CCc2ccccc2)n1	none
CCCCN(CC)c1nc(C(=O)OCC)nc2ccccc12	Tgondii IFNg -87
COc1ccc(C2(CNS(=O)(=O)c3ccccc3)CCCC2)cc1OC	none
Fc1cccc2c(OC3CCN(Cc4ccccc4)CC3)cc(C(F)(F)F)nc12	Tgondii IFNg -94
O=C1COc2cc3c(cc2N1)NC(=O)CC3c1nccs1 (centres undefined)	none
CCN1c2cc(C)ccc2-n2cccc2C12CCN(C(=O)c1ccccc1Br)CC2	none
N#C[C@H]1[C@@H](c2ccccc2C2=CCCC2)[C@@H](CO)N1C(=O)NC1CCCCC1	none
O=C1Cc2cc(-c3cccc(-n4cccn4)c3)ccc2N1	Tgondii IFNg -93
CCN1c2ccccc2-n2cccc2C12CCN(C(=O)Nc1ccccc1C(F)(F)F)CC2	none
Cc1ccc(C(=O)CSc2nnc(-c3ccncc3)n2C)cc1	none
CCN1CC2(CCCCN2C(=O)c2ccn(C)n2)CC1=O (centres undefined)	none
CC1=C(C(=O)NC2CCN(Cc3ccccc3)CC2)C2(CCCCC2)OC1=O	none
COc1ncc(-c2cc(NCCN(C)C)nc3[nH]ccc23)c(OC)n1	none
CC(C)C(=O)NCc1csc(C2CCCN(C(=O)/C=C/c3ccccc3)C2)n1 (centres undefined)	none
Cc1ccc(S(=O)(=O)N(C)c2ccc(Br)cc2C(=O)c2ccccc2)cc1	none
CC(=O)N1CCC(C(=O)NCc2ccccc2)(N(C(=O)c2ccc(C)cc2)c2cccc(Cl)c2)CC1	none
CCOCC12CCCOC1CCN(C(=O)C1=CCCC1)C2 (centres undefined)	none
CNC(=O)c1ccc(Nc2ncc(C(F)(F)F)c(NCc3nccnc3N(C)S(C)(=O)=O)n2)cc1	Tgondii IFNg -85
COc1ccc(Nc2nccc(NCCO)n2)cc1	none
CCOc1ccc2nc(SCc3ccccc3)c(C#N)cc2c1	Tgondii IFNg -103
